About 83,000 compounds went through this panel and 20% of them were active in at least one assay; those are over-represented in the sample as a whole.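 Percent growth is the endpoint: 0 to 100 indicates growth inhibition (40 means 60% inhibition), 0 means no net growth, and negative values indicate cell death.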 The source made the active and inactive calls. Rule for the calls: active = growth percent below 10; inactive = the rest.

Experimental findings from PubChem BioAssay (NCI) are described below.

The subject of the test is MDA-MB-468 breast. The test can be described thus: NCI-60 one-dose screen, 48 h (100 = growth as untreated, 0 = no growth, -100 = all killed). To be noted: 10 µM unless noted.
With `CC(=O)CCS(=O)c1ccccc1` (stereo not given), the growth was 104% (inactive). Then `CCOC(=O)c1c2c(c(C)n1Cc1ccc(OC)cc1)-c1oncc1CC2`, with 97.8% (inactive). `CCOc1ccc(Cc2nccc3cc(OCC)c(OCC)cc23)cc1OCC`: the growth is 61.4% (inactive). Then `O=C(Nc1ccc(Cl)cc1)Oc1c(Cl)c(Cl)c(Cl)c(Cl)c1Cl`, with 106% (inactive). As to `Nc1c2c(nc3ccc(Cl)cc13)CC(c1ccc(O)cc1)CC2=O` (stereo not given), the growth was 18% (inactive). For `Cc1ccccc1NC(=O)N/C(N)=N/c1nc(-c2cccc([N+](=O)[O-])c2)cs1`, the growth was 6.27% (active). As to `O=[N+]([O-])c1ccccc1CN1CCCCC1`, the growth is 89.3% (inactive). The figure for `O=S(=O)(Nc1ccc(F)cc1)c1ccc(-c2cnc(C3CC3)o2)cc1` is 4.54% (active). Then `CCCCc1ccc2nc(NC(=O)OC)[nH]c2c1`, with 22.3% (inactive); and `OC(COc1ccccc1Cl)COc1ccccc1Cl`, with 102% (inactive).

For `C[C@H]1[C@H]2C3=CC[C@@H]4[C@@]5(C)C/C(=C/c6ccncc6)C(=O)C(C)(C)[C@@H]5CC[C@@]4(C)[C@]3(C)CC[C@@]2(C(=O)N2CCN(C)CC2)CC[C@@H]1C`, the growth was 41.1% (inactive). Take `COc1cc2c(=O)n(CCN)c3c4cc5c(cc4ccc3c2cc1OC)OCO5`: the growth is -31.7% (active). The figure for `Cc1cc(Nc2ccc(C)c(Cl)c2)n2nc(C(F)(F)F)nc2n1` is 36.5% (inactive); for `Clc1ccccc1C(c1ccccc1)(c1ccccc1)n1ccnc1` it is 2.94% (active). On to `N#Cc1cnn(C(=O)c2nn(-c3ccc(Cl)cc3)cc2O)c1N`, for which the growth was 32.1% (inactive). Take `CN(CCc1ccccn1)c1ccccc1`: the growth is 113% (inactive). The figure for `CCOc1cccc(/C=N/NC(=O)c2ccccc2Nc2ccnc(C(F)(F)F)c2)c1O` is -23.6% (active); for `CCOC(=O)CC[C@H](NC(=O)c1ccc(N(C)Cc2cnc3nc(N)nc(N)c3n2)c2ccccc12)C(=O)OCC` it is 27.1% (inactive).

In the case of `Cc1cc(Cc2cc(C)c(N)cc2N)c(N)cc1N`, the growth is 95.4% (inactive). The figure for `COc1ccc([C@@H]2[C@@H](Cl)C(=O)N2c2cc(OC)c(OC)c(OC)c2)cc1C` is 18.9% (inactive).

Take `CN1CCN(c2cc3c(cc2F)c(=O)c(C(=O)O)cn3-c2ccc(F)cc2)CC1`: the growth is 110% (inactive). The figure for `CCOc1cccc(C2CC(=O)Nc3cc4c(cc32)OCO4)c1` (stereo not given) is 34.2% (inactive); for `O=C1c2c(Cl)c(Cl)c(Cl)c(Cl)c2C(=O)C2(Cl)CC=CCC12Cl` (stereo not given) it is -77.2% (active); for `COc1ccc(\C=N/N=C(N)/C(N)=N\N=C/c2ccc(OC)cc2)cc1` it is 95.7% (inactive). Regarding `C1=CC(c2nn3c(-c4ccccc4)nnc3s2)=Cc2ccccc2O1`, the growth was 44.9% (inactive). Regarding `CCCCCCOc1ccc(/C=N/NC(N)=S)cc1`, the growth was 66.9% (inactive). Take `COc1ccc(-c2[nH]c3ccc(OC)cc3c2C=C(C#N)C#N)cc1`: the growth is -13.7% (active). Take `CCN1C(=O)N[C@H]2[C@@H]3NC(=O)c4ccc(Cl)n4[C@@H]3C[C@]21O`: the growth was -6.44% (active). `COc1cccc(-c2nc3occn3c2-c2ccnc(NCCCNS(=O)(=O)c3ccc(C(F)(F)F)cc3)n2)c1`: the growth was 81.6% (inactive). With `Nc1ncnc2c1N=C(c1ccc3c(c1)OCO3)CC(c1cccc(Nc3ccnc4cc(Cl)ccc34)c1)N2` (stereo not given), the growth was 33.2% (inactive). The figure for `O=C1/C(=N\c2cc(=O)[nH]n2S(=O)(=O)c2ccccc2)Nc2ccccc21` is 106% (inactive).

For the molecule `O=C1OC(N(Cc2ccc(Cl)cc2)c2ccccc2)c2ccccc21` (stereo not given), the growth was 104% (inactive). The figure for `Nc1cc(Br)c(-c2nnc(CCC(=O)c3nc4ccccc4[nH]3)o2)c(Br)c1` is 16.9% (inactive); for `Cn1c2ccccc2c2c3c(c4c5cccnc5[nH]c4c21)C(=O)N(O)C3=O` it is 0.0154% (active); for `CNC(=O)c1c(NC(=O)c2ccc(C(C)C)cc2)sc2c1CCC(=O)C2` it is -28.4% (active). Then `COc1ccc(-c2cc(-c3cccnc3)nc3sc(C(=O)Nc4ccccc4)c(N)c23)cc1OC`, with 80.8% (inactive). For the molecule `Cc1nc2sc(C(=O)Nc3cccc(Br)c3)c(N)c2cc1C(=O)c1ccc(C(F)(F)F)cc1`, the growth is 90.6% (inactive). Then `CN(C)S(=O)(=O)c1ccc(-c2nc(C(Cl)Cl)nc3cc(-c4ccccc4)nn23)cc1`, with 60.7% (inactive); and `CC1=NC2=NN3C(=NN2C(c2ccccc2)=C1)N=NC(c1ccc(Br)cc1)=C3c1ccc(Br)cc1`, with 105% (inactive). As for `O=C(CNC(=O)c1cccc2ccccc12)Nc1ccccc1Oc1cccc(O)c1`, the growth is -3.16% [5 µM] (active).
